Source: PubChem BioAssay
The entries come from a sample that favours hits as a whole.
AMA1-RON2 inh = inhibitors of Plasmodium falciparum AMA1-RON2 interaction; AlphaScreen AMA1-biotinylated RON2 peptide binding; Potency, µM (titrated, usually from 58.2 µM), for the others: at the highest dose activity change, negative = inhibition, actives largely listed as inhibitors; hit rate 0.2% among 360,000; AID 720542; active means well fitted inhibition curve with a large enough effect; inconclusive means small, poorly fitted or top-dose-only effect; inactive means no such curve, though single readings can be large or run the other way;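 further: potency means the concentration at half of the fitted maximal effect; 0% = vehicle wells and -100% = peptide control; nearly all actives have a fitted effect of over 45% in size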
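AMA1 (3D7) with his tag at 25 nM final met compounds first, then biotinylated RON2 peptide at 25 nM; detection used donor plus acceptor beads, 10 µg/mL apiece, read by AlphaScreen after 30 min at room temperature.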
CHX counter = affects cycloheximide protein synthesis inhibition readout, counter-screen. hit rate 12% among 300,000. cell reporter, cycloheximide protein synthesis inhibition counterscreen. AID 2314. max response, %; in the data active means max response mostly above about 13%, no sharp cut-off; inactive means mostly below about 14%; further: read at 38.3 µM for the half of the compounds with a filed dose; 0% is about no effect
Marburg entry inh = blocks Marburg virus binding to or entry into cells; hit rate 1.8% among 300,000; Marburg virus pseudotyped entry inhibition, cell reporter; Potency, µM (doses to about 37.8 µM), without a hit: at the top dose activity change, negative = inhibition, hits mostly inhibitors; calls by dose curve; tested in HEK293 cells; further: potency means the concentration at half of the fitted maximal effect; on the % scale 0 is the no-effect control and ±100 the full control effect
Lassa entry inh = inhibitors of Lassa virus binding or cell entry. Potency, µM (series often up to 37.9 µM), for inactives: at the top dose activity change, negative = inhibition, actives largely listed as inhibitors. Lassa virus pseudotype entry inhibition, cell reporter. hit rate 1.2% among 300,000; calls by dose curve; tested in HEK293 cells; further: potency means the concentration at half of the fitted maximal effect; on the % scale 0 is the no-effect control and ±100 the full control effect; nearly all actives have a fitted effect of over 50% in size
Shiga inhibitor = Shiga toxin inhibition; inhibition, % at 38.7 µM; AID 2315; Vero cells, Shiga toxin protein synthesis inhibition reporter; hit rate 9.2% among 290,000; in the data active means inhibition mostly above about 28%, no sharp cut-off; inactive means mostly below about 43%; further: 0% is about no effect
Numbers without * were called inactive; ? = inconclusive; . = not tested or not shown; ! = not active in a repeat; [ ] = another dose, or the depositor's remark.

SMILES	AMA1-RON2 inh	CHX counter	Marburg entry inh	Lassa entry inh	Shiga inhibitor
C=CCc1cccc(/C=N/NC(=O)c2ccccc2Br)c1O	58%	10	.	.	50*
Cc1ccnc2nc(C(=O)Nc3ccc4c(c3)OCO4)nn12	-7%	27*	?	?	75*
CC(C)(C)OC(=O)N(CCc1ccccc1)Cc1cccc(OCc2cccc(NC(=O)C3CCCC3)c2)c1	-6%	.	.	.	.
Cc1cc(S(=O)(=O)C(CNC(=O)c2ccc(OC(C)C)cc2)c2cccs2)ccc1F (stereo not given)	.	.	.	-4%[46.1 µM]	.
O=C(Nc1ccc(O)cc1)c1ccc(C(=O)c2ccccc2)o1	-14%	23	-5%	?	55*
CCOC(=O)c1sc(NC(=O)C2CCC2)cc1C	0%	28*	.	.	116*
c1csc(-c2nnsc2-c2nc3ccccc3[nH]2)c1	35%	24	9%[46.1 µM]	4%	45
Cc1ccc(NC(=O)c2nc(S(C)(=O)=O)ncc2N(Cc2ccccc2)Cc2ccco2)c(C)c1	.	.	5%[46.1 µM]	-18%[46.1 µM]	.
CC1Cc2cc(/C(O)=C3/C(=O)C(=O)N(CCCn4ccnc4)C3c3ccc([N+](=O)[O-])cc3)ccc2O1 (stereo not given)	17%	.	.	.	.
Cc1ccc(C2=Nc3ccccc3N(C(=O)c3ccccc3)C(C)C2)cc1 (stereo not given)	-11%	-1	-26%	?	-6
N#CC1=C2SCC(O)(c3ccccc3)N2C(=O)CC1c1ccccc1F (stereo not given)	-8%	-3	?	?	-12
O=C1C=CC(=O)N1c1ccccc1N1C(=O)C=CC1=O	0%	.	?	11µM*	.
CC(=O)Nc1sc2c(c1C#N)CCCC2	-13%	4	20%[46.1 µM]	7%	1
CCCOc1ccc(CNC(=O)Cc2cccs2)cc1	-1%	46*	.	.	108*
CN(CC(=O)Nc1ccc2c(c1)OCCO2)S(=O)(=O)c1ccc(F)cc1	-11%	27*	?	?	117*
O=C(NC(=S)Nc1ccccc1C(=O)O)c1ccc2ccccc2c1	52%	15*	?	15%[46.1 µM]	32
COc1ccc(/C=N/NC(=O)c2ccccc2OCc2ccccc2)c(OC)c1	-8%	30*	?	?	64*
COc1cccc(-c2nn(C)c3sc(C(=O)Nc4ccc5c(c4)OCCO5)cc23)c1	-3%	61*	0%	-7%	75*
Cc1ccccc1NC(=O)CCCCC(=O)Nc1ccccc1C	0%	-3	8%	?	.
COc1ccc(-n2c(C)cc(/C=C3\SC(=S)NC3=O)c2C)cc1	25%	6	.	.	13
COCCCNC(=O)Nc1ccc(Br)cc1Cl	-7%	37*	15%	42%[14.3 µM]	49*
O=C(NC(=O)c1ccc(Cl)cc1)Nc1cc(N2CCCCC2)ncn1	-8%	.	7%[46.1 µM]	14%	.
Oc1ccc(NCc2ccc(OCc3ccccc3)cc2)cc1	42%	50*	?	?	153*
Cn1c2ccccc2c(=O)c2c(=O)n(Cc3ccco3)c(-c3ccc(C(C)(C)C)cc3)nc21	.	-3	.	.	-1
Cc1ccc(-n2c(C)c(C)c3c(NCCCO)ncnc32)cc1	?	45*	?	?	120*
SMILES	AMA1-RON2 inh	CHX counter	Marburg entry inh	Lassa entry inh	Shiga inhibitor
COC(=O)CC1C(=O)NCCN1C(=O)c1ccc2oc(C(C)C)nc2c1 (stereo not given)	-13%	9	.	.	15
Cc1ncsc1C(=O)Nc1nc2c(s1)CC(C)CC2 (stereo not given)	-6%	27*	?	-19%	82*
CCN(C[C@H]1N[C@@](C)(C(=O)OC)[C@H]2C(=O)N(C)C(=O)[C@@H]12)S(=O)(=O)c1ccc(OC)cc1	-2%	.	.	.	.
O=C(NCC(O)CO)c1csc(Nc2cccc3ccccc23)n1 (stereo not given)	16%	-2	?	?	.
O=C(Nc1ccc2c(c1)OCCO2)c1cccc(Br)c1	-6%	38*	?	-2%[46.1 µM]	43*
CN(C)c1ccc(-c2n(C)c3ccccc3[n+]2C)cc1	7%	27*	?	?	52*
C/C(CC(=O)Nc1ccc2c(c1)OCCO2)=N\NC(=O)c1ccc([N+](=O)[O-])cc1Cl	102%	14	19%[46.1 µM]	3%	4
Cc1ccc(C2=NO[C@@](CC(=O)O)(C(=O)Nc3ccc4c(c3)OCCO4)C2)cc1	6%	129*	?	26%[46.1 µM]	117*
Cc1cccc(OCCCC(=O)Nc2ccc(N(C)C)cc2)c1	?	84*	6%	19%	122*
Cc1nc(NC(=S)Nc2ccccc2)sc1C	64%	43*	.	.	127*
O=C(NC1CCCCC1NC(=O)c1cccs1)c1cccs1 (stereo not given)	-14%	1	?	-11%	-6
Cc1ccc(S(=O)(=O)N2CCN(C(=O)COC(=O)CCOc3ccc(C(C)(C)C)cc3)CC2)cc1	-9%	.	-7%[46.1 µM]	-7%	.
CCOC(=O)c1cc(-c2nnc(-c3ccc(Cl)cc3)o2)c(C)nc1C	-9%	-2	1%	.	-2
Cn1c(SCC(=O)c2ccccc2)nnc1-c1ccccn1	-7%	53*	?	?	113*
O=C(CN1CCN(S(=O)(=O)c2ccccc2)CC1)N1CCc2ccccc21	-7%	.	.	.	.
O=C(N/N=C/c1c(O)n(CCc2ccccc2)c(=O)[nH]c1=O)c1ccccc1O	65%	24*	-2%	.	29
C=CCn1cccc(C(=O)Nc2ccc(Cl)cc2)c1=O	-4%	36*	.	.	64*
COc1ccccc1C(=O)O/N=C(\N)c1ccccn1	37%	22*	3.5µM*	?	34
Cc1nc(-n2nc(C)c(CCC(C)C)c2C)sc1C(=O)Nc1ccc(Cl)cc1	.	.	11%[46.1 µM]	33%[46.1 µM]	.
COCCCNC(=O)Nc1ccc(F)cc1F	3%	1	10%[46.1 µM]	7%	18
N/C(=N\OC(=O)CC1CCCCC1)c1ccncc1	-7%	17*	18%	7%	58*
COc1cccc2cc(CC(=O)c3cc(C)ccc3C)c(=O)oc12	-8%	28*	.	.	71*
COc1ccc2c(c1)c(CC(=O)Nc1ccc(C(C)=O)cc1)c(C)n2C(=O)c1ccc(Cl)cc1	0%	47*	?	?	83*!
O=C(CC(Nc1ccccc1Cl)C(=O)OCC(=O)c1cccs1)c1ccccc1 (stereo not given)	10%	53*	5%	9%	69*
CCOC(C(=O)OC[C@@H](O)CN(CC)CC)(c1ccccc1)c1ccccc1	.	.	-25%	.	.
SMILES	AMA1-RON2 inh	CHX counter	Marburg entry inh	Lassa entry inh	Shiga inhibitor
CN(C)c1nc(-c2ccc([N+](=O)[O-])cc2)cs1	?	21*	-2%	-8%	78
O=C(C[C@H]1CC[C@H](NC(=O)Nc2ccccc2F)[C@@H](CO)O1)NCc1ccc(-c2ccccc2)cc1	0%	.	.	.	.
O=C(COc1ccccc1)Nc1cccc(-c2nc3ccccc3[nH]2)c1	-7%	22*	?	?	39
O=C(NCc1ccc2c(c1)OCO2)c1cnc2n(c1=O)CCS2	-4%	-5	.	.	-18
COc1ccc(C(=O)Nc2cnc3ccccn3c2=O)cc1	5%	46*	.	27%[46.1 µM]	97*
CCOC(=O)c1sc(-c2ccccn2)nc1C	37%	45*	?	17%	112*
CCCN1C(=O)c2cc(C(=O)Nc3ccccc3C)ccc2C1Nc1ccccc1C (stereo not given)	-1%	-3	?	-10%	5
CCOc1ccc(C(=O)Nc2nnc(S(=O)(=O)N(CC)c3ccccc3C)s2)cc1	.	.	.	14%[46.1 µM]	.
COc1ccc(Cn2c(CNS(=O)(=O)c3ccc4c(c3)CCCC4)nc3cccnc32)cc1	.	.	.	-10%[46.1 µM]	.
